Our source for the ΔTm values is ChEMBL document CHEMBL5308504, “Tm Shift (DSF) assay results for EUbOPEN Chemogenomics Library” (2023).

Values joined by “and” are separate entries in the source; they are usually repeats but may differ in a detail not shown here. Equal values may be shown once.

Assay [1] has as its target Bromodomain-containing protein 4 (Homo sapiens) (UniProt O60885). The conditions noted are these: Compound concentration 20.0 uM, Protein concentration 2.0 uM, Result type QC Liability.
Assay [2] has as its target T1, Transcription intermediary factor 1-alpha (Homo sapiens) (UniProt O15164).
T1 sequence (whole entry): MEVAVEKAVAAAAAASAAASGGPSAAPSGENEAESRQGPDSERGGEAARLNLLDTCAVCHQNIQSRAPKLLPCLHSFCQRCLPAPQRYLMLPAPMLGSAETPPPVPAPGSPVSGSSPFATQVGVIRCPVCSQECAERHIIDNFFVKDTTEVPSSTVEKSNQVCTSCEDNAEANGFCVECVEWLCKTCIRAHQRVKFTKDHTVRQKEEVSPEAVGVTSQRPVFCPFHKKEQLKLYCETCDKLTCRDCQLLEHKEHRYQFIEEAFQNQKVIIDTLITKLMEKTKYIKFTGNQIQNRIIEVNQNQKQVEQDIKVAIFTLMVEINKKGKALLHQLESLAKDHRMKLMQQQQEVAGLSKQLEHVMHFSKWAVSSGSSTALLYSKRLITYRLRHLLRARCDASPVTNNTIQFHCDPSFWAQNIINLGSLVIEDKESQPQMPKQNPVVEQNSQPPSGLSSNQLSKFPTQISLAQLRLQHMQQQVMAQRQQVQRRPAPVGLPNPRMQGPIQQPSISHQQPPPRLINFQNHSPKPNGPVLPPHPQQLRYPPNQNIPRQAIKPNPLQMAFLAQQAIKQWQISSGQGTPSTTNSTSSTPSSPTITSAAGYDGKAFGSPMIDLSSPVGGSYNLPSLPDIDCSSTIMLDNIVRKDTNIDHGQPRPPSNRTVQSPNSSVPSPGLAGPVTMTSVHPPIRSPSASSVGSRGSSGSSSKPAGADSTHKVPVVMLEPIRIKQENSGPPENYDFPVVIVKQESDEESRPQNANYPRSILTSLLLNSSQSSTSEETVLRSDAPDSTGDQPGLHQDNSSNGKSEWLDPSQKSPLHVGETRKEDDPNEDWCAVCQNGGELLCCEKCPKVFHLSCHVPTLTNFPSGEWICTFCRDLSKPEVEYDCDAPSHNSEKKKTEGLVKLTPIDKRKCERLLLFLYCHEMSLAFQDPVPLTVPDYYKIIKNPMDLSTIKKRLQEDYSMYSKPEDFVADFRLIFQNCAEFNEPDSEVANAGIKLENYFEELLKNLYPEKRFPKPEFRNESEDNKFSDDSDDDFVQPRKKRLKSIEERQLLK
The conditions noted are these: Compound concentration 20.0 uM, Protein concentration 2.0 uM, Result type QC Liability.

As a reminder, the ΔTm is the change in melting temperature against a reference sample. Take `COc1ccc(CC[C@@H](OC(=O)[C@@H]2CCCCN2C(=O)[C@H](c2cc(OC)c(OC)c(OC)c2)C2CCCCC2)c2cccc(OCCN3CCOCC3)c2)cc1OC`: the results for the ΔTm in assay [1] and in assay [2] were -4.68 °C and -1.51 °C, respectively.
Turning to `Cc1c(N2CCCC2)nc2ccc(Br)cc2c1C(=O)NC[C@H](CCC(=O)O)c1ccccc1Cl`, the ΔTm in assay [1] is -0.88 °C and -3.16 °C; in assay [2] it was 0.3 °C and -2.24 °C.
As for `N#Cc1ccc(C#CC[C@@H](C#N)NC(=O)[C@@H]2CCCCN2)cc1F`, the results for the ΔTm in assay [1] and in assay [2] were -1.93 °C and 0.36 °C, respectively.
The corresponding values for `Cc1cc(S(=O)(=O)N2CC(C)(C)c3cc(-c4ccc(C(F)(F)F)cc4)ccc32)ccc1OCC(=O)O` are 0.64 °C and 0.9 °C.
For `Cn1cc(-c2cnc3ccc4ccc(CS(=O)(=O)NCc5ccccn5)cc4c(=O)c3c2)cn1`, in that order: -1.72 °C and -0.28 °C.
`Cc1cn([C@@H](C)CC#N)c(=O)c2cc(Cn3nc(C(F)F)cc3Cl)nn12`: the ΔTm is -0.88 °C in assay [1] and -2.22 °C in assay [2].
With `CC(C)(C)OC(=O)CN1C(=O)c2c(OCC(=O)O)cccc2Oc2ccc(C(F)(F)F)cc21`, the ΔTm in assay [1] is 0 °C; in assay [2], 0.32 °C.
For the molecule `Cc1nc2c(cc1F)c(-c1nnc3c(n1)NC(=O)C3(C)C)nn2Cc1cccc(F)c1F`, the ΔTm in assay [1] was -0.37 °C; in assay [2] it was 0.14 °C.
Consider `CN(C(=O)c1cnn2cccnc12)c1cc2c(cc1N1CCOCC1)C(=O)N(C[C@@H](F)C(C)(C)O)C2`, for which the ΔTm in assay [1] was 0.93 °C; in assay [2], -2.51 °C.
In the case of `Cc1ncsc1-c1ccc(CNC(=O)[C@@H]2C[C@@H](O)CN2C(=O)[C@@H](NC(=O)CCCCNC(=O)c2ccc(-c3ccc(N4CCN(C)CC4)c(NC(=O)c4c[nH]c(=O)cc4C(F)(F)F)c3)cc2)C(C)(C)C)cc1`, the ΔTm in assay [1] was -6.12 °C; in assay [2], -1.25 °C.
Turning to `CC(=O)Nc1nc(CN2CCC[C@H](Cc3cc(C)nc(C)c3)C2)cs1`, the figures for the ΔTm in assay [1] and in assay [2] were 0.35 °C and -1.42 °C, respectively.
As for `CN1CCN(c2ccnc(NCCc3ccccc3)n2)CC1`, the ΔTm in assay [1] was -0.31 °C; in assay [2] it was -0.99 °C.
As to `COCCN1CCN(CCn2ccc(Nc3ncc4c(n3)-c3c(nn(C)c3-c3ccccc3)C[C@H]4C)n2)CC1`, the ΔTm was -1.68 °C in assay [1] and -2.88 °C in assay [2].
Regarding `O=C(Nc1cccc(C(F)(F)F)c1)c1cccc(-n2cc(-c3ccco3)nn2)c1`, the ΔTm was -12.8 °C in assay [1] and -0.66 °C in assay [2].
As to `CC(C)(C[C@H]1CN(S(=O)(=O)c2cccc(C(F)(F)F)c2)c2cc(-c3cc(F)cc(OC(F)F)c3)ccc2O1)C(=O)O`, the ΔTm is -6.18 °C in assay [1] and -2.16 °C in assay [2].
As for `N[C@@H]1CCCN(c2c(/C=C3\SC(=O)NC3=O)cccc2-c2ccccc2)C1`, the ΔTm in assay [1] is -2.91 °C; in assay [2], -2.28 °C.
Take `CC(=O)Nc1cccc(-n2c(=O)n(C3CC3)c(=O)c3c(Nc4ccc(I)cc4F)n(C)c(=O)c(C)c32)c1`: the ΔTm in assay [1] was -2.35 °C; in assay [2] it was -2.86 °C.
On to `Cc1cc(CN)cc(C)c1-c1ncn(C)c1-c1cncn1C`, for which the values for the ΔTm in assay [1] and in assay [2] were -1.42 °C and 0.01 °C, respectively.
Take `COc1cc(-c2cc3ncccc3c(O[C@H](C)[C@H]3CNC(=O)C3)n2)cc(OC)c1OC`: the ΔTm in assay [1] was -1.66 °C and 1.15 °C; in assay [2], 0.28 °C and -2.67 °C.
`Cc1c(-c2c(F)cc(C(N)=O)c3[nH]c4c(c23)CC[C@H](C(C)(C)O)C4)cccc1-n1c(=O)c2cccc(F)c2n(C)c1=O`: the ΔTm in assay [1] is -0.86 °C; in assay [2] it was 0.6 °C.
`CC(C)(C#Cc1ccc(NC(=O)COc2ccccc2C(=O)c2ccccc2)c(Cl)c1)C(=O)O`: the ΔTm in assay [1] worked out at 0.63 °C; in assay [2] it was 0.79 °C.
On to `C=CC(=O)Nc1ccc(C(=O)Nc2[nH]nc3c2CN(C(=O)N[C@H](CN(C)C)c2ccccc2)C3(C)C)cc1`, for which the ΔTm was 0.61 °C in assay [1] and -2.21 °C in assay [2].
Consider `COc1cc(C)c(S(=O)(=O)N(C)CCC(=O)N[C@H]2CC[C@@H](N3CCC4CN(C)CC4C3)CC2)c(C)c1` (some centres undefined), for which the ΔTm is -4.82 °C in assay [1] and -0.4 °C in assay [2].
As for `CN1CCN(c2ccc(-n3cc(-c4ccncc4OCC4CCNCC4)cn3)cc2)CC1`, the ΔTm is -1.52 °C in assay [1] and -2.76 °C in assay [2].
Turning to `CCC(C(=O)Nc1ccc(-c2cc3ccccc3s2)c(C(N)=O)c1)c1nccs1` (centres undefined), the ΔTm in assay [1] is -0.87 °C; in assay [2], 0.44 °C.
Turning to `COc1nc2ccc([C@@](O)(c3ccccc3)C3CCN(C(C)=O)CC3)cc2c(Cl)c1Cc1ccc(-n2cccn2)cc1`, the values for the ΔTm in assay [1] and in assay [2] were -3.41 °C and -0.87 °C, respectively.
As to `CC(C)S(=O)(=O)c1ccccc1Nc1nc(N[C@@H]2CCCN(CCCCCCCNC(=O)COc3cccc4c3C(=O)N(C3CCC(=O)NC3=O)C4=O)C2)ncc1Cl` (some centres undefined), the ΔTm in assay [1] is 1.89 °C; in assay [2] it was 0 °C.
With `CCOC(=O)Nc1ccc2c(c1)N(C(=O)CN(CC)CC)c1ccccc1CC2`, the ΔTm in assay [1] is -1.53 °C; in assay [2], -1.69 °C.
The corresponding values for `CCO[C@@H](Cc1ccc(OCCc2ccc(OS(C)(=O)=O)cc2)cc1)C(=O)O` are -0.9 °C and -3.53 °C.
`CCN(C)C(=O)c1ccc2c(c1)NC(=O)/C2=C(\NC1CCN(C)CC1)c1ccccc1`: the ΔTm in assay [1] was determined as 0.55 °C; in assay [2] it was 0.21 °C.
As to `Nc1ncnc2c1c(I)cn2[C@@H]1O[C@H](CO)[C@@H](O)[C@H]1O`, the ΔTm in assay [1] was -1.9 °C; in assay [2] it was -4 °C.
For `O=C(O)c1cccc(C2=C(c3cc(Cl)ccc3OCc3ccc(F)cc3F)CCC2)n1`, in that order: -0.65 °C and -2.91 °C.
Take `CC(C)N1CCN(Cc2cnc(-c3cc(-c4cccc5[nH]ccc45)cc4[nH]ncc34)o2)CC1`: the ΔTm in assay [1] was 0 °C; in assay [2] it was -2.06 °C.
For `COCCOCn1c(S(C)(=O)=O)nc2c1c(=O)n(C)c(=O)n2C`, the ΔTm in assay [1] was -12.2 °C; in assay [2], 0.18 °C.
As for `CC1(C)C[C@@H]1C(=O)N/C(=C\CCCCSC[C@H](N)C(=O)O)C(=O)O`, the figures for the ΔTm in assay [1] and in assay [2] were -2.05 °C and -0.56 °C, respectively.
Turning to `Oc1c(-c2cccnc2)cnn1-c1ccccn1`, the ΔTm is -1.85 °C in assay [1] and 0.29 °C in assay [2].
`COc1cc(C(=O)NC2CCN(C)CC2)ccc1Nc1ncc(C(F)(F)F)c(NCc2ccc(C)cc2N(C)S(C)(=O)=O)n1`: the ΔTm in assay [1] was -2.71 °C; in assay [2] it was -3.38 °C.
